This is an account of results in ChEMBL document CHEMBL1201862, “PubChem BioAssay data set” (2004).

Out of some 400,000 compounds screened, about 2,100 (0.53%) were called active. About 14% were inconclusive and are not listed. The rule behind the calls is not given here. The sample as a whole holds a higher share of actives than the screen did.

For this assay, the target named is Ataxin-2 (Homo sapiens) (UniProt Q99700). The assay is described as follows: qHTS for Inhibitors of ATXN expression. The format is functional. In general terms: In qHTS, concentration-response curves come from the screen itself.
Chain of Ataxin-2 (Homo sapiens) (Q99700 whole entry): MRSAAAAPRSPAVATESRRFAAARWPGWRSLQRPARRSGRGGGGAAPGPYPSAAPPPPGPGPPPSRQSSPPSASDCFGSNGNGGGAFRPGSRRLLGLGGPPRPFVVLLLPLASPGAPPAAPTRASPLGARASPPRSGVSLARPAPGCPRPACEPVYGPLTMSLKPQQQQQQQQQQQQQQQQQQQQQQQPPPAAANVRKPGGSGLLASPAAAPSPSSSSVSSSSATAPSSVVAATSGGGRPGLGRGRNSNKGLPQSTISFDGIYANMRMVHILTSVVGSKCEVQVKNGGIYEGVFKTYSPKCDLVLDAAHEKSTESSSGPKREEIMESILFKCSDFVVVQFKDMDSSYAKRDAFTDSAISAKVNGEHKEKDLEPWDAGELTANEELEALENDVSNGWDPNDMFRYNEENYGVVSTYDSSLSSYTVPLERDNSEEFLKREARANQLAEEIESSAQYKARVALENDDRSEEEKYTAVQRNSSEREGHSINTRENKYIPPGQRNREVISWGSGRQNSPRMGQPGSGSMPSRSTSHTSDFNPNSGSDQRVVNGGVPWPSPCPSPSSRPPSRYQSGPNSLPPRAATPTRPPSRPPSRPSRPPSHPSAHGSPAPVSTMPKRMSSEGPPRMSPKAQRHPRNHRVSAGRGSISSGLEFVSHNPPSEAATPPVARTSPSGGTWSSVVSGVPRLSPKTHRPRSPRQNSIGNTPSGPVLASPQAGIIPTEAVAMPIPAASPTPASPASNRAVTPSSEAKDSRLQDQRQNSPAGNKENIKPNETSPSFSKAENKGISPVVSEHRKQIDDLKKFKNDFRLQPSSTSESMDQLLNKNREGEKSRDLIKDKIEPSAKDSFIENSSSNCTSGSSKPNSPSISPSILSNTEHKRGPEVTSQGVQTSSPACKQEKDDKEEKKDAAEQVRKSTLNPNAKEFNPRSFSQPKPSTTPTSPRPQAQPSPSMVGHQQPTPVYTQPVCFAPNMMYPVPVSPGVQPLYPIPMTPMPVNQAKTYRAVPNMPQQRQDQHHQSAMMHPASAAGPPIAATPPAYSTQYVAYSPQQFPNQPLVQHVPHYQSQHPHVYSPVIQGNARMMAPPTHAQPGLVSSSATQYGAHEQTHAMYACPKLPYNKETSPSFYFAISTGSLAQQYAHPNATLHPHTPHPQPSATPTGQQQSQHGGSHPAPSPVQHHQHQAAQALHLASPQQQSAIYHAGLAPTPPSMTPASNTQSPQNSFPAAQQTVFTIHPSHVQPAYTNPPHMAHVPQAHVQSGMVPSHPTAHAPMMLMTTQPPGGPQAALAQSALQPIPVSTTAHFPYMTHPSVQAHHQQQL
Turning to `Cn1c(-c2c(N)n(-c3ccccc3)c3nc4ccccc4nc23)nc2ccccc21`, the Potency entry was “inactive”.

Turning to `COc1ccc2sc(-c3ccc(N(C)C)cc3)c(C#Cc3cncn3C)c2c1`, the Potency entry is “inactive”. In the case of `Cc1cccc(Cn2ncc(Cl)c(Cl)c2=O)c1` it was 39.8 µM (active). In the case of `Cc1ccc(NC(=O)CSc2nnc(-c3cc(C)on3)o2)cc1` it was “inactive”; in that of `COc1ccc(O)c(/C=N/NC(=O)CCC(=O)Nc2ccc(F)cc2)c1`, “inactive”. In the case of `CC(C)CN(CC(C)C)CC(O)Cn1cc(/C=C/C(=O)c2ccccc2)c2ccccc21` (stereo not drawn) it was “inactive”; in that of `O=C1c2ccc([N+](=O)[O-])cc2C(=O)N1c1ccc(Cl)cn1`, “inactive”; in that of `O=C(Nc1ccc(S(=O)(=O)Nc2cnc3ccccc3n2)cc1)c1ccc([N+](=O)[O-])cc1Cl`, “inactive”. In the case of `O=C(Nc1cc(S(=O)(=O)N2CCCC2)ccc1Cl)c1ccncc1`, the Potency entry is “inactive”. Next, `Cc1cccc(CN2CCN(C(=O)CCl)CC2)c1`: 35.5 µM (active); `S=C1SCN(Cc2cccnc2)CN1Cc1cccnc1`: 13.4 µM (active). For `Cc1ccccc1C(=O)OC1CCN(C)CC1`, the Potency entry is “inactive”.

On to `CCCS(=O)(=O)N1CCN=C1SCc1ccc(C)cc1`, for which the Potency result is “inactive”. On to `COc1ccc(OC)c(/C=N/NC(=O)CNC(=O)c2ccc(S(=O)(=O)N3CCOCC3)cc2)c1`, for which the Potency entry was “inactive”. Next, `O=C(N/N=C/c1ccsc1)C1CC1`: “inactive”; `Cc1ccc(NC(=O)c2ccc(Nc3c([N+](=O)[O-])cc([N+](=O)[O-])cc3[N+](=O)[O-])cc2)cc1`: 15.8 µM (active). Consider `CCCn1c(=N)c(C(=O)NC2CCCC2)cc2c(=O)n3cccc(C)c3nc21`, for which the Potency result is “inactive”. Next, `CCOC(=O)c1c(SCC(=O)Nc2nccs2)nc(C)c(C)c1C`: “inactive”; `CCOC(=O)N1CCN(S(=O)(=O)c2c(C)nc3scc(C)n3c2=O)CC1`: “inactive”. In the case of `Cc1ccc(S(=O)(=O)N2CCN(C(=O)c3cc(S(=O)(=O)N4CCOCC4)c(Cl)cc3Cl)CC2)cc1` it was “inactive”. In the case of `CCOC(=O)C(C)Sc1cnccn1` (stereo not drawn) it was “inactive”; in that of `O=C1c2cccc(NCCCNCCO)c2C(=O)c2cccc(NCCCNCCO)c21`, 15 µM (active).

Regarding `CN(C)C(=O)CCc1ccc2c3c([nH]c2c1)[C@]1(CCC2CCCC2)[C@@H](C(=O)N2CCOCC2)C[C@H](CC(=O)NCCC2=CCCCC2)C(=O)N1CC3`, the Potency was 35.5 µM (active). Next, `COc1ccc([C@H]2/C=C\CN(C(=O)CC(C)(C)C)[C@@H](C)C(=O)N2Cc2ccc(F)cc2)cc1`: 35.5 µM (active); `O=C1CSC(=S)N1N=Cc1cccc(OCc2ccccc2)c1`: “inactive”; `CCn1cc(C2C3=C(O)CCCC3=NC(C)=C2C(=O)Nc2ccc(Br)cn2)c(C)n1` (stereo not drawn): “inactive”. `O=C(c1ccco1)N1CCN(Cc2cc(=O)oc3cc(O)ccc23)CC1`: the Potency entry was “inactive”. Take `Nc1c(C(=O)NCCN2CCOCC2)c2nc3ccccc3nc2n1CCc1ccccc1`: the Potency entry was “inactive”. Next, `Cc1cccc(C2=NN(c3ccccc3)[C@H](CO)[C@H]2c2ccccc2)c1`: “inactive”; `COc1ccc2cc3cc(C(=O)Nc4ccc5c(c4)OCO5)oc3nc2c1`: 22.4 µM (active); `COC(=O)c1cc(=O)n(-c2ccc(F)cc2)/c(=N/c2ccc(F)cc2)s1`: 23.8 µM (active). Next, `COc1cc(C(=O)NNC(=O)c2ccccc2OCc2c(C)noc2C)cc(OC)c1OC`: “inactive”; `COc1cc(/C=C2\C(=N)N3N=C(CC(=O)N4CCCCC4)SC3=NC2=O)cc(OC)c1O`: “inactive”; `CC(=O)Nc1sc(/C(C#N)=C/c2ccc(Cl)c(Cl)c2)nc1-c1ccc(C)cc1`: “inactive”. With `O=C(N/N=C/c1ccc(O)cc1)Nc1cccc2nsnc12`, the Potency result is “inactive”. Turning to `CCCc1cc(=O)oc2c(C)c(O[C@@H]3O[C@H](CO)[C@@H](O)[C@H](O)[C@H]3O)ccc12`, the Potency entry is “inactive”. Next, `COc1cc2c(cc1OC)C1=C(C#N)CC/C(=N\S(=O)(=O)c3ccccc3)N1CC2`: “inactive”. `COC(=O)Cn1c2ccccc2c2nc3ccccc3nc21`: the Potency entry is “inactive”. In the case of `CC(=O)c1ccc(NC(=O)COC(=O)Cc2ccsc2)cc1`, the Potency entry is “inactive”. In the case of `Cn1c(=O)c([N+](=O)[O-])c(-n2ccnc2)c2ccccc21` it was 23.8 µM (active); in that of `COc1ccccc1N1CCN(c2nc(CNC(=O)C3CC34CCCC4)nc3ccccc23)CC1` (stereo not drawn), 35.5 µM (active).

With `O=C(O)c1ccc(S(=O)(=O)N2CCN(c3ccccn3)CC2)cc1`, the Potency entry is “inactive”. As for `CCOc1cccc(CN2CCCC(C(=O)c3cccc(C(F)(F)F)c3)C2)c1O` (stereo not drawn), the Potency result was “inactive”. In the case of `O=C(COC(=O)CCS(=O)(=O)c1ccccc1)Nc1ccccc1` it was “inactive”; in that of `C[n+]1c(-c2ccccc2)cc2c(=Cc3ccccc3)c3ccccc3n21`, 23.8 µM (active). Next, `CCOC(=O)c1cc2c(=O)n3ccccc3nc2n(CC2CCCO2)/c1=N\C(=O)c1ccccc1OCC` (stereo not drawn): “inactive”; `O=C(CN1C(=O)CCC1=O)Nc1nc(-c2ccc3ccccc3c2)cs1`: “inactive”. `COCCNc1nnc(SCC(=O)Nc2cc(C)on2)s1`: the Potency entry was “inactive”. In the case of `CCOCCCn1c(=N)c(C(=O)NC2CCCC2)cc2c(=O)n3cc(C)ccc3nc21`, the Potency result is “inactive”.

Take `O=C(O)CCC(=O)N1CCN(c2nc(-c3ccccc3)c3ccccc3n2)CC1`: the Potency entry is “inactive”. As for `CCN1CCN(Cc2ccc(NC(=O)c3ccc(C)c(NC(=O)c4cncc(-c5cccs5)c4)c3)cc2C(F)(F)F)CC1`, the Potency is 20 µM (active). As to `COc1ccc(-c2nnc(SCc3cc(=O)c4cc(C)cc(C)c4[nH]3)n2C)cc1`, the Potency is 17.8 µM (active). For the molecule `O=C(NNC(=O)NC1CCCCC1)NC1CCCCC1`, the Potency entry was “inactive”. Consider `CC1(C)C2CC=C(/C=N/NC(=S)NCCc3ccccc3)C1C2` (stereo not drawn), for which the Potency entry is “inactive”. In the case of `COC(=O)[C@@H]1CCCN1C(=O)c1cnn(-c2ncc3c(n2)-c2ccccc2CCC3)c1C1CC1` it was “inactive”; in that of `Cc1cccc(/C=N/c2sc3c(c2C#N)CCN(Cc2ccccc2)C3)c1O`, “inactive”; in that of `CCCCN(CCCC)C(=O)C[n+]1cccc(/C=N/O)c1`, “inactive”. Take `CC(=O)Nc1ccc(/C(C)=N/Nc2nc(Nc3ccccc3)nc(N3CCOCC3)n2)cc1`: the Potency result is “inactive”. Turning to `Cc1ccc(SC2=C(Sc3ccc(C)cc3)C(=O)c3ccccc3C2=O)cc1`, the Potency entry was “inactive”. In the case of `COc1cccc(Nc2nc(N)c([N+](=O)[O-])c(NCc3ccccc3)n2)c1` it was 31.6 µM (active); in that of `CCOC(=O)C1(CCOc2ccccc2)CCN(Cc2ccc(C#CCCO)cc2)CC1`, “inactive”; in that of `OC(CNC1CCCC1)COc1ccc(-c2ccccc2)cc1` (stereo not drawn), “inactive”. In the case of `O=C(Nc1ccc2nc3n(c(=O)c2c1)CCCCC3)c1c(F)ccc([N+](=O)[O-])c1F` it was 8.91 µM (active). As for `Cc1cccn2c(=O)c(C=O)c(N3CCCCC3)nc12`, the Potency result is “inactive”. `CC1CC(C)CN(CC(=O)N2CCOCC2)C1` (stereo not drawn): the Potency entry was “inactive”. In the case of `CC(=O)c1cc2c(C)cc(=O)oc2cc1O` it was “inactive”; in that of `CCOC(=O)c1c(-c2ccc(C)cc2)csc1NC(=O)/C(C#N)=C/c1ccc(O)c(OC)c1`, “inactive”; in that of `Cc1ccc(Cn2c(C(=O)O)c(CNCCc3ccco3)c3ccc(C)cc32)cc1`, 39.8 µM (active). In the case of `COc1ccc(CNCc2c(O)c(Cl)cc3c(C)c(C)c(=O)oc23)c(OC)c1` it was “inactive”; in that of `CCc1nnc(NC(=O)c2nc(S(=O)(=O)Cc3ccc(C)cc3)ncc2Cl)s1`, 31.6 µM (active).

Consider `CCCn1c(=O)c(C(=O)Nc2ccccc2C)c(O)c2ccccc21`, for which the Potency result was “inactive”.

Take `COc1ccc(C(=O)N/N=C/c2cc3ccccc3nc2O)cc1`: the Potency entry is “inactive”. Turning to `Cc1ccc(S(=O)(=O)CCC(=O)OCCOc2ccc(Br)cc2)cc1`, the Potency entry was “inactive”.

As for `CC(C)(C)OC(=O)NCC(=O)Oc1cc2oc(=O)cc(-c3ccccc3)c2cc1Cl`, the Potency result is “inactive”. In the case of `COc1ccc(C2=CC(c3ccc(F)cc3)n3nnnc3N2)cc1` (stereo not drawn), the Potency entry was “inactive”. Next, `COc1ccc(OC)c(NC(=O)c2nc3ccccc3s2)c1`: “inactive”. Turning to `COc1ccc2c(c1)C(=NNc1ccc(C(=O)O)cc1)c1cc(OC)ccc1-2`, the Potency is 22.4 µM (active). Next, `CN(C)S(=O)(=O)c1ccc(Cl)c(C(=O)Nc2cccc([N+](=O)[O-])c2)c1`: “inactive”; `CN1C(=O)c2ccccc2N(C)C1c1ccccc1Cl` (stereo not drawn): “inactive”.

With `O=C(C1=NN(c2ccccc2)C2C(=O)N(c3ccccc3Cl)C(=O)C12)c1ccccc1` (stereo not drawn), the Potency result is “inactive”. Turning to `CCCN(CCC)CC(O)Cn1cc(/C=C/C(=O)c2ccc(Br)cc2)c2ccccc21` (stereo not drawn), the Potency result was “inactive”. Next, `CC(C)(C)C(=O)Cn1ncc(Br)c(Br)c1=O`: 15.8 µM (active). In the case of `Cc1ccc(-n2c3nc(=O)n(C)c(=O)c-3cc3ccccc32)cc1` it was “inactive”.

Take `CCCN(CC(=O)Nc1ccccc1C)C(=O)c1ccc(N2CCCC2=O)cc1`: the Potency result was “inactive”. `CCOc1ccc(-c2ccc(/C=C3/C(=N)N4C=CSC4=NC3=O)o2)c([N+](=O)[O-])c1`: the Potency is 31.6 µM (active).

Take `O=C(CN1CCN(C(=O)c2c(F)cccc2F)CC1)Nc1ccccc1C(F)(F)F`: the Potency entry was “inactive”.

`CC(=O)Nc1ccc(S(=O)(=O)NC(C)C(=O)NCC(c2ccco2)N2CCCCC2)cc1` (stereo not drawn): the Potency entry was “inactive”. Next, `Oc1ccccc1/C=N/n1c(S)nnc1-c1ccccc1`: “inactive”; `CCC/C=C/c1ccc(CN2C(CC(C)C)C(=O)N(Cc3cn(CCC4OCCCO4)nn3)CCS2(=O)=O)cc1` (stereo not drawn): 39.8 µM (active); `COc1ccc(CNCC(=O)Nc2sccc2C#N)cc1`: “inactive”. Next, `CCCc1cc(=O)oc2c(C)c(O)c(CN3CCCCC3)cc12`: “inactive”; `COc1ccc(C(=O)N2CCOC2CNC(=O)C(=O)NCc2ccc3c(c2)OCO3)cc1` (stereo not drawn): “inactive”. In the case of `CC1(Cc2ccccc2OC(F)(F)F)C(=O)Nc2ccc(-c3ccsc3)cc21` (stereo not drawn) it was 39.8 µM (active).

As for `C=CCN1C(=O)/C(=C/c2ccc(OC(C)=O)c(OCC)c2[N+](=O)[O-])SC1=S`, the Potency is 31.6 µM (active). Next, `Cc1ccc(Cn2c(CN3CCC(C(=O)NCc4cccnc4)CC3)cc3ccccc32)cc1`: 35.5 µM (active); `N#C/C(=C(/O)COC(=O)c1ccccc1O)c1nc2ccccc2s1`: “inactive”; `COc1cccc(/C=C2\SC(=S)N(CC(=O)N(C)C3CCS(=O)(=O)C3)C2=O)c1` (stereo not drawn): 35.5 µM (active). In the case of `Nc1c(C(=O)NCC2CCCO2)c2nc3ccccc3nc2n1-c1ccccc1` (stereo not drawn) it was “inactive”. In the case of `Cc1occc1C(=O)N/N=C/c1cccc2ccccc12` it was “inactive”; in that of `CCOC(=O)c1cc2c(=O)n3ccccc3nc2n(Cc2ccco2)/c1=N\C(=O)c1cccc(C)c1`, “inactive”; in that of `Cc1ccc(C(C)NC(=O)C2CCCC2)c(C)c1` (stereo not drawn), “inactive”.

As to `NC(=O)c1nc(-c2ccccc2)c(-c2ccccc2)nc1O`, the Potency result is “inactive”. Next, `O=C(O)c1cc(N/N=C/c2cccc3ccccc23)ccc1Cl`: “inactive”; `CCN(C(=O)COc1cccc2cccnc12)C1CCS(=O)(=O)C1` (stereo not drawn): “inactive”. As to `CCN/N=C(\Cc1nc2ccccc2[nH]1)c1ccccc1`, the Potency entry is “inactive”. Take `Cc1cc(-c2nnc3n2N=C(c2ccccc2)CS3)[nH]n1`: the Potency result was “inactive”. For `CCOc1ccc(-c2nc(O)c3c(-c4cccs4)csc3n2)cc1`, the Potency result was “inactive”. `COc1ccc(-c2nc3ccc(C)cn3c2Cc2cccc(Cl)c2)cc1OC`: the Potency is 35.5 µM (active).
